DT40 TDP1 no CPT – qHTS for Inhibitors of human tyrosyl-DNA phosphodiesterase 1 (TDP1): qHTS in cells in absence of CPT | AID 686978, 2013 | DT40 Tdp1-/- hTDP1 cells, no CPT, ATP luminescence, 48 h | 15% of 420,000 active | Potency, µM (series often up to 46.2 µM), without a hit: top-dose activity change, negative = growth inhibition, most hits filed as inhibitors; note: % is set by controls: 0 for no effect and ±100 for the full control effect; nearly all actives have a fitted effect of over 55% in size
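Stably hTDP1-transfected Tdp1-null chicken DT40 cells were treated with library compounds minus camptothecin and grown for at least 48 hr at 37 °C, after which cellular ATP was quantified by luminescence.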
TDP1 cell CPT – growth inhibition of DT40 Tdp1-/-;hTDP1 cells with camptothecin (screen for TDP1 inhibitors); chicken DT40 Tdp1-/-;hTDP1 cells + 20 nM CPT, ATP luminescence, 48 h; Potency, µM (doses to about 46.2 µM), without a hit: at the top dose activity change, negative = growth inhibition, hits mostly inhibitors; 12% of 420,000 active; note: % is set by controls: 0 for no effect and ±100 for the full control effect; nearly all actives have a fitted effect of over 55% in size
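Chicken DT40 Tdp1-/- cells stably complemented with human TDP1 were seeded at 400 cells/well in medium containing 20 nM camptothecin, exposed to pin-transferred compounds, and grown at 37 °C for at least 48 hr. Viability was read as ATP luminescence.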
ClpP mod – qHTS Assay for Activators of ClpP; purified B. subtilis ClpP, FRET peptide cleavage, 20 min; Potency, µM (titrated, usually from 57.5 µM), for inactives: at the top dose activity change, negative = active; 1.9% of 340,000 active; active = well fitted falling curve with a large enough effect; inconclusive = small, poorly fitted or top-dose-only effect; inactive = no such curve, though single readings can be large or run the other way; note: the source files actives as falling curves though it sought activators and does not explain the sign; nearly all actives have a fitted effect of over 65% in size
Target sequence (P80244 whole entry, looked up): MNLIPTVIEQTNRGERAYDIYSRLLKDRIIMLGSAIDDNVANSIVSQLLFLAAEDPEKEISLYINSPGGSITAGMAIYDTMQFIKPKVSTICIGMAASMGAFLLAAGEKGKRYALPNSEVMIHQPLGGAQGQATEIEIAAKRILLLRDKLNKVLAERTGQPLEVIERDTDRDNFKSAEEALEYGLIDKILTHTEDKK
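ClpP 10 microg/mL final, pH 8 Tris/KCl buffer with BSA, glycerol, Tween-20; compound pinned in; FRET-FV substrate; RT 20 min; Ex320/Em430; ΔFRET vs ADEP 5.8 microM, DMSO, no enzyme.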
TDP1 block – TDP1 (human) enzyme inhibition. Q9NUW8. recombinant TDP1, AlphaScreen DNA substrate cleavage. Potency, µM (top dose mostly 130 µM), without a hit: top-dose activity change, negative = inhibition, most hits filed as inhibitors. 0.28% of 350,000 active. AID 485290; note: % is set by controls: 0 for no effect and ±100 for the full control effect; nearly all actives have a fitted effect of over 40% in size
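Signal: AlphaScreen proximity between streptavidin donor and anti-FITC acceptor beads on intact substrate. Reaction: Tdp1 1 nM, substrate 15 nM final, 5 min RT after 15 min compound preincubation.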
* marks the source's active call; other numbers are inactive results; ? = inconclusive; / = no result shown; [ ] = another dose, or the depositor's remark. An excerpt weighted towards active compounds, which were near 17% of everything screened. Unless noted, calls come from the whole dose curve; as a rule, active = well fitted curve in the direction sought with a large enough effect; inconclusive = small, poorly fitted or top-dose-only effect, or another doubt; inactive = no such curve, though single readings can be large; an effect the other way counts as inactive or inconclusive. Potency is the fitted concentration of half-maximal effect.

SMILES	DT40 TDP1 no CPT	TDP1 cell CPT	ClpP mod	TDP1 block
COc1ccc(-c2nc(CCNC(=O)c3ccccc3)cs2)cc1OC	23.1µM*	23.1µM*	25.1µM*	4.4%
COc1cccc(CN(C)CCCn2cnc(C(=O)Nc3ccc(C)c(C)c3)n2)c1	?	20.6µM*	1.1%	/
CCc1sc(C(=O)Nc2ncccc2C)cc1C	5.7%	-1.4%	/	12.2%
Cc1nc(-c2ccccc2)nc2[nH]c(C(C)C)cc(=O)c12	20.6µM*	?	-1.1%	-2.8%
COc1ccc(CNCCC2(Cc3ccccc3)CC(C)N(C)CC2C)cc1OC (stereo not drawn)	14.6µM*	?	2.6%	0.0%
COc1ccc(C(=O)/C(Br)=C/C(=O)O)cc1	/	/	/	4.7%
Cc1cccc(C(=O)Nc2nc3c(s2)CCCC3)c1	18.4µM*	?	-6.8%	7.8%
CC(OC(=O)c1ccc(O)cc1)C(=O)Nc1ccc(Oc2ccccc2)cc1 (stereo not drawn)	20.6µM*	?	1.7%	0.7%
CN(CC(=O)Nc1cccc(F)c1)C(=O)CC1CCCCC1	-17.0%	-31.6%	0.8%	-8.2%
C/C(=N\NC(=O)C1CC1(c1ccccc1)c1ccccc1)c1cccc([N+](=O)[O-])c1 (stereo not drawn)	7.31µM*	?	-9.5%	3.5%
C/C(=N\NC(=O)c1ccc2nc[nH]c2c1)c1ccc([N+](=O)[O-])cc1	/	/	/	79.4µM*
COc1ccccc1NC(=O)Nc1nc(C(N)Cc2ccc(Cl)cc2)cs1 (stereo not drawn)	23.1µM*	9.2µM*	-3.8%	/
COCc1cc(C)nc2sc3c(c12)NC(c1ccc(NC(C)=O)cc1)N(c1ccc(C)cc1)C3=O (stereo not drawn)	?	?	-3.1%	4.7%
N#Cc1c2c(c(Nc3ccccc3)n3c1nc1ccccc13)CCC2	?	?	-15.2%	8.3%
COc1ccc(NC(=O)c2ccc(Cl)c(S(=O)(=O)N3CC(C)OC(C)C3)c2)cn1 (stereo not drawn)	?	?	1.3%	-0.3%
O=C1NC2c3ccccc3CC2O1 (stereo not drawn)	27.3%	0.1%	1.2%	/
CCc1nc(-c2ccc(OC)c(OC)c2)cc2cc(OC)c(OC)cc12	20.6µM*	16.4µM*	0.7%	-2.7%
CCOC(=O)c1ccc(OCC2c3cc(OC)c(OC)cc3CCN2C(=O)c2ccc(S(=O)(=O)N3CCCC3)cc2)cc1 (stereo not drawn)	?	?	-2.6%	5.2%
C=CCc1cc(Cl)ccc1OCCCNCCO	16.4µM*	?	-4.5%	-6.0%
COc1ccc(NC(=O)C2(C)CCN2Cc2ccccc2OC(F)F)cc1OC (stereo not drawn)	11.6µM*	?	1.2%	/
CN(C)S(=O)(=O)c1ccc2c(c1)N(CC(=O)Nc1cccc(C(F)(F)F)c1)C(=O)CS2	?	?	-0.2%	2.6%
CCOc1ccccc1NC(=O)Cn1c(=O)ccc2cc(S(=O)(=O)N3CCC(C)CC3)ccc21	25.9µM*	?	-13.8%	-1.1%
COC(=O)c1ccc(NC(=O)C(=O)NCCc2sc(-c3cccc(F)c3)nc2C)cc1	?	11.6µM*	-4.3%	0.6%
CCN(CC)C(=O)[C@H]1C[C@H](CC(=O)NCCCn2ccnc2)C(=O)N2CCc3c([nH]c4cc(CCC(=O)N(C)C)ccc34)[C@]12C	-10.3%	-13.1%	-4.6%	-0.2%[56.1 µM]
CC(C)OC(=O)c1cc(NC(=S)Nc2ccc([N+](=O)[O-])cc2)cc(C(=O)OC(C)C)c1	11.6µM*	9.2µM*	?	2.6%
SMILES	DT40 TDP1 no CPT	TDP1 cell CPT	ClpP mod	TDP1 block
CSc1c(CC(=O)Nc2ccccc2)n(C)c2ccccc12	?	14.6µM*	35.8%	/
C=C(C)C(=O)/C=C/c1ccc(Br)cc1	/	/	/	6.2%
Cc1ccc(S(=O)(=O)Nc2nc3ccccc3nc2NCc2ccco2)cc1C	?	?	28.2µM*	4.0%
O=C(COc1cccc(Cl)c1)Nc1nc(-c2ccc(S(=O)(=O)N3CCOCC3)cc2)cs1	11.6µM*	20.6µM*	-5.5%	-2.2%
NC(=O)c1cc2cc(Cc3ccccc3Cl)ccc2oc1=O	-32.8%	?	-2.0%	2.5%
Cc1ccc(S(=O)(=O)N2[C@@H](CCO)OC[C@H]2C(C)C)cc1	?	-3.3%	-1.0%	/
CC(=O)c1c(C)[nH]c(C(=O)OCc2ccccc2F)c1C	20.6µM*	14.6µM*	-1.4%	7.1%
c1ccc2c(c1)oc1c(-c3cccc4nccn34)cccc12	?	13µM*	4.4%	/
CCCNC(=O)c1ccccc1NC(=O)c1nsc2ccccc12	?	?	1.8%	5.4%
COc1ccc2sc(-c3ccc(S(C)(=O)=O)cc3)c(C(=O)NCCc3c[nH]c4ccccc34)c2c1	16.4µM*	20.6µM*	4.3%	2.5%
Cc1cc(C)cc(C(O)c2ncc(-c3ccccc3)[nH]2)c1 (stereo not drawn)	-16.8%	-26.6%	-0.6%	/
CC1CC(C)(C)CC2(C1)NC(=O)N(CC(=O)N1CCN(S(=O)(=O)c3cccs3)CC1)C2=O (stereo not drawn)	?	?	-2.0%	0.9%
CCOc1cc(/C=C2/C(=N)N3C(=NC2=O)SN=C3S(C)(=O)=O)ccc1OS(=O)(=O)c1ccccc1	20.6µM*	?	-2.6%	-8.1%
CC(=O)c1ccc(NC(=S)N2CCN(S(=O)(=O)c3ccc(F)cc3)CC2)cc1	-11.6%	7.7%	19.0%	1.3%
COc1cccc(Cn2c(=O)c(-c3cc(F)cc(F)c3)nc3cnc(N4CCOCC4)nc32)c1	4.0%	-1.2%	/	/
O=C(CSc1nc(-c2ccccc2)nc2ccc(F)cc12)Nc1cccc(C(=O)O)c1	-15.9%	-13.3%	2.2%	79.4µM*
CCOC(=O)c1[nH]c(C)c(CCC(=O)Nc2ccccc2OCC)c1C	16.4µM*	?	1.4%	5.4%
O=c1[nH]c(SCc2ccccc2Cl)nc2c1CCC2	29.1µM*	?	1.6%	6.8%
CCOC(=O)c1c(NC(=O)CSc2nnc(-c3cccc(C)c3)n2CC)sc(C(C)=O)c1C	23.1µM*	23.1µM*	-2.5%	5.9%
CC(NC(=O)Cc1ccccc1)C1COc2ccccc2O1 (stereo not drawn)	-0.2%	5.2%	?	0.0%
Cc1ccc(C)c(C(=O)CSc2nc(-c3ccccc3)nc3c2CCCC3)c1	?	?	-0.6%	/
CCCCC1=CC2=CC(=O)C(C)(OC(=O)CC)C(=O)C2=CN1c1ccncc1 (stereo not drawn)	/	/	/	7.2%[21 µM]
CCc1ccc(CCC(=O)Nc2sc3c(c2C#N)CCCC3)o1	3.55µM*	5.01µM*	-1.9%	2.3%
